Data as given in publication PMC7862700, “An all-to-all approach to the identification of sequence-specific readers for epigenetic DNA modifications on cytosine”.

Columns and labels:
Test in all cases: DAPPL (digital affinity profiling via proximity ligation, sequencing); 10 mM Tris-HCl pH 7.5, 50 mM NaCl, 1 mM DTT, 4% glycerol, room temperature, 30 min; GST-TFs on glutathione beads, 16-mer random dsDNA library, 0.1% formaldehyde crosslink after washing; high values mean tight binding
Settings in all cases: protein: recombinant; tags: N-terminal GST; dsDNA, one strand shown
[1] = molecular target: T1, ERF (Homo sapiens, UniProt P50548 1-548)
T1 sequence: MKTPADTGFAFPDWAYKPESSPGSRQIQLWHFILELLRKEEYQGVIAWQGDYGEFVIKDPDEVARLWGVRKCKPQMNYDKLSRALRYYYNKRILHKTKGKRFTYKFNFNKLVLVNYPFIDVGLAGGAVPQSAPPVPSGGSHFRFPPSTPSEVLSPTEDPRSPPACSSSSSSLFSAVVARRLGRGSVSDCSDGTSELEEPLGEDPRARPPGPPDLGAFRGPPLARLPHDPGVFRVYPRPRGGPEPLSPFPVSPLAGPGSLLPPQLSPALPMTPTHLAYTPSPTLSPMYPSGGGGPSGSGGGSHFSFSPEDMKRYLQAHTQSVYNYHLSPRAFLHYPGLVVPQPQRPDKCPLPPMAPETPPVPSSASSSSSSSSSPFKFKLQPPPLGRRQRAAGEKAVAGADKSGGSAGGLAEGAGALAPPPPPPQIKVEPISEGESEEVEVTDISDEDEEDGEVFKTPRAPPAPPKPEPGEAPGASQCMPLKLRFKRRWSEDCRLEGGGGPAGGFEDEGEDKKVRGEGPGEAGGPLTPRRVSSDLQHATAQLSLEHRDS
Method in brief: (§1)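 Binding signal is each hexamer's read frequency for a factor divided by its frequency in the tag-only sample. The factors were GST-fused human transcription factors from yeast, captured on glutathione beads, DNA-barcoded and pooled with that sample. Pools were incubated with 200 nmole of a random double-stranded 16-mer DNA library in Tris/NaCl/DTT/glycerol buffer at room temperature for 30 min, then washed, crosslinked with 0.1% formaldehyde, proximity-ligated with BsaI/T4 ligase (1 h, 37 °C), PCR-amplified and sequenced on an Illumina NextSeq500.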

[2] = molecular target: T2, ETV3L (Homo sapiens, UniProt Q6ZN32 1-361)
T2 sequence: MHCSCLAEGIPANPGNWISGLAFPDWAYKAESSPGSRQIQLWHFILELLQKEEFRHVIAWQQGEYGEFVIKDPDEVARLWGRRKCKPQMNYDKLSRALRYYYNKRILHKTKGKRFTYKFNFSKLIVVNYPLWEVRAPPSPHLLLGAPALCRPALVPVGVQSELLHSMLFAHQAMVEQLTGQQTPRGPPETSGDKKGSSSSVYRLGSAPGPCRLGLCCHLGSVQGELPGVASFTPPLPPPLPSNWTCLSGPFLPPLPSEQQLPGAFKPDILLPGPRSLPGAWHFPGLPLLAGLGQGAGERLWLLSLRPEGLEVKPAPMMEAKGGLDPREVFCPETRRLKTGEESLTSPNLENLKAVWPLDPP
Method in brief: as §1

[3] = molecular target: T3, ETS2 (Homo sapiens, UniProt P15036 1-469)
T3 sequence: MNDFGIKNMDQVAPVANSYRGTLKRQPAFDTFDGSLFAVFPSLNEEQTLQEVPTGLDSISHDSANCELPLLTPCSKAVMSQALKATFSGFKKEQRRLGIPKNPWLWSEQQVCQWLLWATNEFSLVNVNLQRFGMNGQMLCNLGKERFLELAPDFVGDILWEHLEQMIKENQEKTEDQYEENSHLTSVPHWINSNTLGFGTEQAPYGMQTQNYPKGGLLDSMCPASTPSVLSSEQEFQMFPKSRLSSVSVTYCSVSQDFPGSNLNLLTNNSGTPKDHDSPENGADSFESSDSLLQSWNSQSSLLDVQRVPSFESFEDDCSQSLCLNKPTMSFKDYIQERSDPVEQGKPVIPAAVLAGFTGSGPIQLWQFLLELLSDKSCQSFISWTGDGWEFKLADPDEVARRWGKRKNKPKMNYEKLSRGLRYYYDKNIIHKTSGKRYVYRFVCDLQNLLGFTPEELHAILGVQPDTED
Method in brief: as §1

[4] = molecular target: T4, SPDEF (Homo sapiens, UniProt O95238 1-335)
T4 sequence: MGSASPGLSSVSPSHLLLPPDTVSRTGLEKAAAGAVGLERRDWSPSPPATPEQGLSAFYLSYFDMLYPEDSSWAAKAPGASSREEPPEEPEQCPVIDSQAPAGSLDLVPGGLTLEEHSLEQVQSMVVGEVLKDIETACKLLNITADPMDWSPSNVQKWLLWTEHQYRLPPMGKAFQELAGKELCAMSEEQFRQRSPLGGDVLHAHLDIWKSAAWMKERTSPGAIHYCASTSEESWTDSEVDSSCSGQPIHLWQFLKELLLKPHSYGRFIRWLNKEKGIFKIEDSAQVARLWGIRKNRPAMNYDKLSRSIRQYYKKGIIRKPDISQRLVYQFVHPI
Method in brief: as §1

[5] = molecular target: T5, ETV7 (Homo sapiens, UniProt Q9Y603 1-341)
T5 sequence: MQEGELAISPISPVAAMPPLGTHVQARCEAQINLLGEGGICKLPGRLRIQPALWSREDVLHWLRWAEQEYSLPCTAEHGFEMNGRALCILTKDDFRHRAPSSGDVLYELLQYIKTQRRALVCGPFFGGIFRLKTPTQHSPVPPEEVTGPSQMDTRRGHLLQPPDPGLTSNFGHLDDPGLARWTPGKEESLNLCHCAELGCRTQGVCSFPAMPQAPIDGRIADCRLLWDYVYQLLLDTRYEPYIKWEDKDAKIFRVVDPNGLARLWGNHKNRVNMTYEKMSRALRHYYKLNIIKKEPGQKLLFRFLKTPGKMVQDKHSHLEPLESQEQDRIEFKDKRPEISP
Method in brief: as §1

[6] = molecular target: T6, ELF5 (Homo sapiens, UniProt Q9UKW6-2 1-255)
T6 sequence: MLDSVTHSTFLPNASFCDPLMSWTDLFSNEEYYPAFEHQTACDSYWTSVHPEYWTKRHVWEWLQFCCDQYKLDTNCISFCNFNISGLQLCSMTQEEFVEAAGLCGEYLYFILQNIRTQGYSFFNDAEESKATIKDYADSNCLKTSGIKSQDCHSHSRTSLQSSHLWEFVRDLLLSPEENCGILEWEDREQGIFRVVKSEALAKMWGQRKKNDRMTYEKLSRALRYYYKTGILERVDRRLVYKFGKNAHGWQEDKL
Method in brief: as §1

[7] = molecular target: T7, ETV3 (Homo sapiens, UniProt P41162-2 1-143)
T7 sequence: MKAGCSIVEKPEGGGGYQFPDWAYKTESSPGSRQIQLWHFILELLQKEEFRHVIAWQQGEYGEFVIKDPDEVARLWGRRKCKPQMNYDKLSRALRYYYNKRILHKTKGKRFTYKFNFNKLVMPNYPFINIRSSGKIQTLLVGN
Method in brief: as §1

[8] = molecular target: ETV6 (Homo sapiens, UniProt P41212 1-452)
Method in brief: as §1

ETV6, sequence (P41212 whole entry): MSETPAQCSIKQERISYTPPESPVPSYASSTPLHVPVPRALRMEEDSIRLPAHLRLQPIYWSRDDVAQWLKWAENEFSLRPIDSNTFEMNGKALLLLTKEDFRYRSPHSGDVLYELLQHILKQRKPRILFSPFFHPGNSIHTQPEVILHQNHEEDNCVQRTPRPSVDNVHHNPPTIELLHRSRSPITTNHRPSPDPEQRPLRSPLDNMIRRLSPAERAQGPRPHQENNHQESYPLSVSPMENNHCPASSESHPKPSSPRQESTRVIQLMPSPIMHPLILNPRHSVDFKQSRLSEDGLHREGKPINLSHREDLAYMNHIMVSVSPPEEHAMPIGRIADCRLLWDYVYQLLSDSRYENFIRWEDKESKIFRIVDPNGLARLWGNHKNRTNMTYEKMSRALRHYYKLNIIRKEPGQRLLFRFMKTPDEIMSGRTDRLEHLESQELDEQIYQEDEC

Sequence | binding signal [1] | binding signal [2] | binding signal [3] | binding signal [4] | binding signal [5] | binding signal [6] | binding signal [7] | binding signal [8]
CCCGGC | 1.06 fold enrichment (6-mer frequency, TF over GST control) | 1.19 fold enrichment (6-mer frequency, TF over GST control) | 1.16 fold enrichment (6-mer frequency, TF over GST control) | 1.28 fold enrichment (6-mer frequency, TF over GST control) | 1.13 fold enrichment (6-mer frequency, TF over GST control) | 1.14 fold enrichment (6-mer frequency, TF over GST control) | 1.27 fold enrichment (6-mer frequency, TF over GST control) | 1.22 fold enrichment (6-mer frequency, TF over GST control)
TCCACG | 1.03 fold enrichment (6-mer frequency, TF over GST control) | 1.18 fold enrichment (6-mer frequency, TF over GST control) | 1.09 fold enrichment (6-mer frequency, TF over GST control) | 1.1 fold enrichment (6-mer frequency, TF over GST control) | 1.06 fold enrichment (6-mer frequency, TF over GST control) | 1.04 fold enrichment (6-mer frequency, TF over GST control) | 1.01 fold enrichment (6-mer frequency, TF over GST control) | 1.06 fold enrichment (6-mer frequency, TF over GST control)
TAAGCT | 1.39 fold enrichment (6-mer frequency, TF over GST control) | 1.25 fold enrichment (6-mer frequency, TF over GST control) | 1.13 fold enrichment (6-mer frequency, TF over GST control) | 1.11 fold enrichment (6-mer frequency, TF over GST control) | 1.3 fold enrichment (6-mer frequency, TF over GST control) | 1.04 fold enrichment (6-mer frequency, TF over GST control) | 1.2 fold enrichment (6-mer frequency, TF over GST control) | 1.15 fold enrichment (6-mer frequency, TF over GST control)
CACGAA | 1.18 fold enrichment (6-mer frequency, TF over GST control) | 1.01 fold enrichment (6-mer frequency, TF over GST control) | 1.12 fold enrichment (6-mer frequency, TF over GST control) | 1.08 fold enrichment (6-mer frequency, TF over GST control) | 1.16 fold enrichment (6-mer frequency, TF over GST control) | 1.02 fold enrichment (6-mer frequency, TF over GST control) | 1.05 fold enrichment (6-mer frequency, TF over GST control) | 1.07 fold enrichment (6-mer frequency, TF over GST control)
TGTTCA | 1.32 fold enrichment (6-mer frequency, TF over GST control) | 1.23 fold enrichment (6-mer frequency, TF over GST control) | 1.2 fold enrichment (6-mer frequency, TF over GST control) | 1.3 fold enrichment (6-mer frequency, TF over GST control) | 1.25 fold enrichment (6-mer frequency, TF over GST control) | 1.2 fold enrichment (6-mer frequency, TF over GST control) | 1.25 fold enrichment (6-mer frequency, TF over GST control) | 1.14 fold enrichment (6-mer frequency, TF over GST control)
TACACA | 1.24 fold enrichment (6-mer frequency, TF over GST control) | 1.15 fold enrichment (6-mer frequency, TF over GST control) | 1.16 fold enrichment (6-mer frequency, TF over GST control) | 1.27 fold enrichment (6-mer frequency, TF over GST control) | 1.19 fold enrichment (6-mer frequency, TF over GST control) | 1.13 fold enrichment (6-mer frequency, TF over GST control) | 1.13 fold enrichment (6-mer frequency, TF over GST control) | 1.21 fold enrichment (6-mer frequency, TF over GST control)
TAAGCC | 1.15 fold enrichment (6-mer frequency, TF over GST control) | 1.2 fold enrichment (6-mer frequency, TF over GST control) | 1.15 fold enrichment (6-mer frequency, TF over GST control) | 1.12 fold enrichment (6-mer frequency, TF over GST control) | 1.1 fold enrichment (6-mer frequency, TF over GST control) | 1.03 fold enrichment (6-mer frequency, TF over GST control) | 1.12 fold enrichment (6-mer frequency, TF over GST control) | 1.03 fold enrichment (6-mer frequency, TF over GST control)
CATTCG | 1.21 fold enrichment (6-mer frequency, TF over GST control) | 1.17 fold enrichment (6-mer frequency, TF over GST control) | 1.17 fold enrichment (6-mer frequency, TF over GST control) | 1.15 fold enrichment (6-mer frequency, TF over GST control) | 1.18 fold enrichment (6-mer frequency, TF over GST control) | 1.13 fold enrichment (6-mer frequency, TF over GST control) | 1.27 fold enrichment (6-mer frequency, TF over GST control) | 1.27 fold enrichment (6-mer frequency, TF over GST control)
CTGAAG | 1.26 fold enrichment (6-mer frequency, TF over GST control) | 1.09 fold enrichment (6-mer frequency, TF over GST control) | 1.22 fold enrichment (6-mer frequency, TF over GST control) | 1.15 fold enrichment (6-mer frequency, TF over GST control) | 1.07 fold enrichment (6-mer frequency, TF over GST control) | 1.06 fold enrichment (6-mer frequency, TF over GST control) | 1.05 fold enrichment (6-mer frequency, TF over GST control) | 1.05 fold enrichment (6-mer frequency, TF over GST control)
ATTTGT | 1.34 fold enrichment (6-mer frequency, TF over GST control) | 1.35 fold enrichment (6-mer frequency, TF over GST control) | 1.36 fold enrichment (6-mer frequency, TF over GST control) | 1.33 fold enrichment (6-mer frequency, TF over GST control) | 1.34 fold enrichment (6-mer frequency, TF over GST control) | 1.26 fold enrichment (6-mer frequency, TF over GST control) | 1.4 fold enrichment (6-mer frequency, TF over GST control) | 1.29 fold enrichment (6-mer frequency, TF over GST control)
ACCCGA | 1.22 fold enrichment (6-mer frequency, TF over GST control) | 1.05 fold enrichment (6-mer frequency, TF over GST control) | 1.07 fold enrichment (6-mer frequency, TF over GST control) | 1.03 fold enrichment (6-mer frequency, TF over GST control) | 1.11 fold enrichment (6-mer frequency, TF over GST control) | 1.01 fold enrichment (6-mer frequency, TF over GST control) | 1.05 fold enrichment (6-mer frequency, TF over GST control) | 1.04 fold enrichment (6-mer frequency, TF over GST control)
CTCCGT | 1.07 fold enrichment (6-mer frequency, TF over GST control) | 1.19 fold enrichment (6-mer frequency, TF over GST control) | 1.22 fold enrichment (6-mer frequency, TF over GST control) | 1.05 fold enrichment (6-mer frequency, TF over GST control) | 1.33 fold enrichment (6-mer frequency, TF over GST control) | 1.14 fold enrichment (6-mer frequency, TF over GST control) | 1.22 fold enrichment (6-mer frequency, TF over GST control) | 1.16 fold enrichment (6-mer frequency, TF over GST control)
AAGTGT | 1.24 fold enrichment (6-mer frequency, TF over GST control) | 1.2 fold enrichment (6-mer frequency, TF over GST control) | 1.38 fold enrichment (6-mer frequency, TF over GST control) | 1.32 fold enrichment (6-mer frequency, TF over GST control) | 1.42 fold enrichment (6-mer frequency, TF over GST control) | 1.43 fold enrichment (6-mer frequency, TF over GST control) | 1.23 fold enrichment (6-mer frequency, TF over GST control) | 1.35 fold enrichment (6-mer frequency, TF over GST control)
TATCAG | 1.13 fold enrichment (6-mer frequency, TF over GST control) | 1.11 fold enrichment (6-mer frequency, TF over GST control) | 1.15 fold enrichment (6-mer frequency, TF over GST control) | 1.26 fold enrichment (6-mer frequency, TF over GST control) | 1.07 fold enrichment (6-mer frequency, TF over GST control) | 1.06 fold enrichment (6-mer frequency, TF over GST control) | 1.12 fold enrichment (6-mer frequency, TF over GST control) | 1.12 fold enrichment (6-mer frequency, TF over GST control)
CGACCG | 1.17 fold enrichment (6-mer frequency, TF over GST control) | 1.28 fold enrichment (6-mer frequency, TF over GST control) | 1.22 fold enrichment (6-mer frequency, TF over GST control) | 1.22 fold enrichment (6-mer frequency, TF over GST control) | 1.13 fold enrichment (6-mer frequency, TF over GST control) | 1.12 fold enrichment (6-mer frequency, TF over GST control) | 1.12 fold enrichment (6-mer frequency, TF over GST control) | 1.18 fold enrichment (6-mer frequency, TF over GST control)
